{"source": "the supplement of paper PMC11732987", "about": "“Enantioselective OTUD7B fragment discovery through chemoproteomics screening and high-throughput optimisation” (Communications Chemistry, 2025)", "assay_in_all_cases": "log2 ratio of Biotin-Ahx-Ub-VS probe labelling (fragment/DMSO); higher = less target engagement (more negative = stronger competition), active = hit call of the paper (q ≤ 0.05, log2 ratio ≤ -1)", "details_in_all_cases": "compound concentration: 200 uM; treatment time: 3 h", "key": {"USP19": {"target": "T1, USP19 (UniProt O94966)", "T1 sequence (whole entry)": "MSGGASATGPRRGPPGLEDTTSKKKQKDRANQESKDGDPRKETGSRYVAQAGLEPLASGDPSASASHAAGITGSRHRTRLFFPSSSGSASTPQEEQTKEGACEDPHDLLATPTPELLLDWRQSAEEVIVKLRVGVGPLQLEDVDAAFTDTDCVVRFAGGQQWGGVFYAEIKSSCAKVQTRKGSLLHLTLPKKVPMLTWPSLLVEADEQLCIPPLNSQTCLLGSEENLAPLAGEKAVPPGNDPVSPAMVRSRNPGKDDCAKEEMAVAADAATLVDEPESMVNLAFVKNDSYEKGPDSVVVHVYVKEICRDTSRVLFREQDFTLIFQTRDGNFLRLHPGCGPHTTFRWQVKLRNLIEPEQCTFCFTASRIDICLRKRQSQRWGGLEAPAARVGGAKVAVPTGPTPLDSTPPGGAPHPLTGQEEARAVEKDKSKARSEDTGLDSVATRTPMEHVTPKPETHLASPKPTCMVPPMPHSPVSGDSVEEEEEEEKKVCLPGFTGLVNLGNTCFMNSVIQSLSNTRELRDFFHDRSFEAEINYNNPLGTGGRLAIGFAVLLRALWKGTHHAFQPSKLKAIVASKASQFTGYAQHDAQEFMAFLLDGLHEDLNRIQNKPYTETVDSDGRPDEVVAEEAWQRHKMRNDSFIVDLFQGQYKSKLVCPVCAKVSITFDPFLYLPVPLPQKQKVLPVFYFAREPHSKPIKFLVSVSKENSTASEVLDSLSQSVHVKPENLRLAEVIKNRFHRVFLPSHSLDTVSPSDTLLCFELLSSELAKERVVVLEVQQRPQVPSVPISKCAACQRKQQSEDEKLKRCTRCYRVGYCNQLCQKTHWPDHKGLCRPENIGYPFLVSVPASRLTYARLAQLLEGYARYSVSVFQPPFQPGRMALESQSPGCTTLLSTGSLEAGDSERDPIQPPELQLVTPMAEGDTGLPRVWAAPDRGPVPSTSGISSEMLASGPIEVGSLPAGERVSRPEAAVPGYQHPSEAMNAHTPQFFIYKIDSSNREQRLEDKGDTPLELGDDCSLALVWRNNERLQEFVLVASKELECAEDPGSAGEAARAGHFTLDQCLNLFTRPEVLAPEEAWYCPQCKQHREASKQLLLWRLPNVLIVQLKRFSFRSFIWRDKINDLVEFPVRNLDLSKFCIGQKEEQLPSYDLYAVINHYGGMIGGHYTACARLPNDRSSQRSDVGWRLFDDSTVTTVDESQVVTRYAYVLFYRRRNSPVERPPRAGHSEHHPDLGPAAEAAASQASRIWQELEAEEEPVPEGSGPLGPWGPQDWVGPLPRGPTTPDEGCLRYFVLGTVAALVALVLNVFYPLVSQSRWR", "in_short": "(§1)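 Triplicate samples of HEK293T lysate, 495 µg each, received fragment at 200 µM or vehicle for 3 h, followed by Biotin-Ahx-Ub-VS (0.5 µM final) for 1 h. After NeutrAvidin enrichment of labelled DUBs and LysC/trypsin digestion, peptides were run by diaPASEF LC-MS/MS. The values are average log2 fragment/vehicle ratios from global-median-normalised Spectronaut label-free quantities, tested by unpaired t-test on proteins having ≥2 unique peptides.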"}, "USP22": {"target": "T2, USP22 (UniProt Q9UPT9)", "T2 sequence (whole entry)": "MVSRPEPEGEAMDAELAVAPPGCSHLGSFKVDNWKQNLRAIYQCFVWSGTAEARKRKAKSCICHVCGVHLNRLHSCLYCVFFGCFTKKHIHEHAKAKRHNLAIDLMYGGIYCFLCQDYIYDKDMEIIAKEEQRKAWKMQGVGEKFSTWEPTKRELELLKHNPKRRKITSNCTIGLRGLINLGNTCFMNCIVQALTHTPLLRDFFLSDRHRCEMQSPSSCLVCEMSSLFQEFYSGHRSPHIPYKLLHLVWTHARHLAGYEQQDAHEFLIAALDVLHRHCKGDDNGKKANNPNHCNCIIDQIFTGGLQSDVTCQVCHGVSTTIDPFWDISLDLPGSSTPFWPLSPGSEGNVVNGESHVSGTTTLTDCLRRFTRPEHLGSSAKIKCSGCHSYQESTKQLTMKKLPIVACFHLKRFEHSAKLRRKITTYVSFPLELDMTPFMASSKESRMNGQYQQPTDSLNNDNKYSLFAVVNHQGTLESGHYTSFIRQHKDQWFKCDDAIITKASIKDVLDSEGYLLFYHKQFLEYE", "in_short": "as §1"}, "USP24": {"target": "USP24 (UniProt Q9UPU5)", "sequence (Q9UPU5 whole entry)": "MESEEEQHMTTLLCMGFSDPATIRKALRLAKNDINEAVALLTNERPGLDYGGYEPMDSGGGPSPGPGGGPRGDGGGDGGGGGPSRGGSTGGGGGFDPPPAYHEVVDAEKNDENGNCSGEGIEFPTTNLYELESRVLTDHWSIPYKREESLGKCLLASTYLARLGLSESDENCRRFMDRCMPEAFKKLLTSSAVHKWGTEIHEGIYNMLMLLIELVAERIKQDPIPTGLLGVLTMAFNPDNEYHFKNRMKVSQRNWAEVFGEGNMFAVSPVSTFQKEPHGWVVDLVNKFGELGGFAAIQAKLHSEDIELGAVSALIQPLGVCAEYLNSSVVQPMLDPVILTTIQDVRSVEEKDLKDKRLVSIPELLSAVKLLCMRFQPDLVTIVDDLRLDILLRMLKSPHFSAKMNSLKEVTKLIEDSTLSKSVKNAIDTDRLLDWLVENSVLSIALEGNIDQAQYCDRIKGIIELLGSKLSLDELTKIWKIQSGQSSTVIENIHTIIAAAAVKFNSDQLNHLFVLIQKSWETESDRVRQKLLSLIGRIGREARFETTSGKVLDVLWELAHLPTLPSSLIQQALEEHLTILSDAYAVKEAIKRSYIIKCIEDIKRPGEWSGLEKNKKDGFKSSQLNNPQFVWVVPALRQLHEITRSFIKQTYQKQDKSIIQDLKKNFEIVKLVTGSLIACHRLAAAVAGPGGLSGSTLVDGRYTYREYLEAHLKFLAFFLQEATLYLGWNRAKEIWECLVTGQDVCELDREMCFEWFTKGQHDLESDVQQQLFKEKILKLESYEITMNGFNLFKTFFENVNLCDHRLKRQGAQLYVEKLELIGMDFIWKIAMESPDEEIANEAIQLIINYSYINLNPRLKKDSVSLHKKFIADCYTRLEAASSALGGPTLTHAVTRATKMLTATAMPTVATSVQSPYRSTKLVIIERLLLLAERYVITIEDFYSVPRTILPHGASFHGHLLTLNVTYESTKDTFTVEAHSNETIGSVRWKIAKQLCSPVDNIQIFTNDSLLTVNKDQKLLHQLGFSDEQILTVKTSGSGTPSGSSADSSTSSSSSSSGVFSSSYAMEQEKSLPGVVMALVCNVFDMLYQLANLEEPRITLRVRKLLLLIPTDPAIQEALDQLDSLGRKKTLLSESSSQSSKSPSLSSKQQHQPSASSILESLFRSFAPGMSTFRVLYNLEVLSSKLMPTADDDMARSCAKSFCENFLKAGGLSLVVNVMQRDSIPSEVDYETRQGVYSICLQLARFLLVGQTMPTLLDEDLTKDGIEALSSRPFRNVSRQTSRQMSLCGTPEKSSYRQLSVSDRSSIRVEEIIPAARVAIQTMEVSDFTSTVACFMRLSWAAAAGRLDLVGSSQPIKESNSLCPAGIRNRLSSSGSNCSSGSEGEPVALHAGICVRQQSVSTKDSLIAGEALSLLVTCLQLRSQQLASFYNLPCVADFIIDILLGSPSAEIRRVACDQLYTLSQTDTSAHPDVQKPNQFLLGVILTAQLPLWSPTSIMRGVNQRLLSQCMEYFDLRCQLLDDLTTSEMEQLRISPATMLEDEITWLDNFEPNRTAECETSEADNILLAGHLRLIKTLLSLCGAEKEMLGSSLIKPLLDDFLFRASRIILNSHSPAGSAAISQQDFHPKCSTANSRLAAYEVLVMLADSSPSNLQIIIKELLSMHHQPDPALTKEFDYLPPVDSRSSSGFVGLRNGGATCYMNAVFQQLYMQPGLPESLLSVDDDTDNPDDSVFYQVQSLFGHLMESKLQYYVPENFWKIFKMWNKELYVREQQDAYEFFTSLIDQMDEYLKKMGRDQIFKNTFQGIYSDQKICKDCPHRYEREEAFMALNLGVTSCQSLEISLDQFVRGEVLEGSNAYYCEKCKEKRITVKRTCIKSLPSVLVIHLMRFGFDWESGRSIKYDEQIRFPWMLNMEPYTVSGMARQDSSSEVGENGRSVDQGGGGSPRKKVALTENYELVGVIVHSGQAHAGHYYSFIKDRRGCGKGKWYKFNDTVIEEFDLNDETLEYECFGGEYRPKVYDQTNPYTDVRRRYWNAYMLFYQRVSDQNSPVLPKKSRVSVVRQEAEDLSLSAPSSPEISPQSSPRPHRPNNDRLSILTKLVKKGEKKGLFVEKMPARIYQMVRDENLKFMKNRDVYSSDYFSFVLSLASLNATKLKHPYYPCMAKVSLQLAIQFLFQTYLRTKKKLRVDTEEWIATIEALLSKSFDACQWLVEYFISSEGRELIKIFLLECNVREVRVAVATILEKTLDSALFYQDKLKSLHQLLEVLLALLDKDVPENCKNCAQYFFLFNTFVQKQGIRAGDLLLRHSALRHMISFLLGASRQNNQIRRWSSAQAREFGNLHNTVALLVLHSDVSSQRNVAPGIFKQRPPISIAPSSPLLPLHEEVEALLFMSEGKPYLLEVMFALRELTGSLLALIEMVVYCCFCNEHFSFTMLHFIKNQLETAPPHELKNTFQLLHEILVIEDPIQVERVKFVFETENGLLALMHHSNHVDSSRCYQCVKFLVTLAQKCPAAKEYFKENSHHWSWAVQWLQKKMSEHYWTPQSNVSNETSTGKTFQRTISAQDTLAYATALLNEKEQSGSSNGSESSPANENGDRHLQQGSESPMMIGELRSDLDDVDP", "in_short": "as §1"}, "USP25": {"target": "T3, USP25 (UniProt Q9UHP3)", "T3 sequence (whole entry)": "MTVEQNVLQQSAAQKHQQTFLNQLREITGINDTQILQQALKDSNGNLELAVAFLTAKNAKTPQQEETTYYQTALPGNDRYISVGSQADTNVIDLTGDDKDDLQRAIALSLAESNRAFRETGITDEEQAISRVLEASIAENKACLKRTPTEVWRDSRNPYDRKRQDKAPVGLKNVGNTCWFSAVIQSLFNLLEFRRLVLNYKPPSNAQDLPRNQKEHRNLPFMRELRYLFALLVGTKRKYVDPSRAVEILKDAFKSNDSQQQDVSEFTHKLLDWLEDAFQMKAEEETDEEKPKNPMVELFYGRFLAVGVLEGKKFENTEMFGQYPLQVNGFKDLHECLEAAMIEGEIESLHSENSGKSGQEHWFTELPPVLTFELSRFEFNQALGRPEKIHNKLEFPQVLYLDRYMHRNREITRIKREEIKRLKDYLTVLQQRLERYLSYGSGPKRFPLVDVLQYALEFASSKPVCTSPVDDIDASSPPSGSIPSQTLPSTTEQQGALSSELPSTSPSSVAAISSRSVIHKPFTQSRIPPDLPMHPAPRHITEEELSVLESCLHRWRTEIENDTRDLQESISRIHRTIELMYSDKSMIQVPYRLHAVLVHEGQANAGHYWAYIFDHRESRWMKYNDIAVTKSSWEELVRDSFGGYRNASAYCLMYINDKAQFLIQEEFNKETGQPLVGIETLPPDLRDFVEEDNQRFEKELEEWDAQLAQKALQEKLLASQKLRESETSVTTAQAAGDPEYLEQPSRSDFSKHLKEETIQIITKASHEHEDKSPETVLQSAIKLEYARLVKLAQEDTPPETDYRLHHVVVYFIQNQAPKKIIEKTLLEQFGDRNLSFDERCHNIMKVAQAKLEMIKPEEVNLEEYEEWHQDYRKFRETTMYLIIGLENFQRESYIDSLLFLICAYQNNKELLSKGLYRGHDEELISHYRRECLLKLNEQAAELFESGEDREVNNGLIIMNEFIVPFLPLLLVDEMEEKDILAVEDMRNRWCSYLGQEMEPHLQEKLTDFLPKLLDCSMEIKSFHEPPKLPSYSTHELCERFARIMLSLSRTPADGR", "in_short": "as §1"}, "USP28": {"target": "T4, USP28 (UniProt Q96RU2)", "T4 sequence (whole entry)": "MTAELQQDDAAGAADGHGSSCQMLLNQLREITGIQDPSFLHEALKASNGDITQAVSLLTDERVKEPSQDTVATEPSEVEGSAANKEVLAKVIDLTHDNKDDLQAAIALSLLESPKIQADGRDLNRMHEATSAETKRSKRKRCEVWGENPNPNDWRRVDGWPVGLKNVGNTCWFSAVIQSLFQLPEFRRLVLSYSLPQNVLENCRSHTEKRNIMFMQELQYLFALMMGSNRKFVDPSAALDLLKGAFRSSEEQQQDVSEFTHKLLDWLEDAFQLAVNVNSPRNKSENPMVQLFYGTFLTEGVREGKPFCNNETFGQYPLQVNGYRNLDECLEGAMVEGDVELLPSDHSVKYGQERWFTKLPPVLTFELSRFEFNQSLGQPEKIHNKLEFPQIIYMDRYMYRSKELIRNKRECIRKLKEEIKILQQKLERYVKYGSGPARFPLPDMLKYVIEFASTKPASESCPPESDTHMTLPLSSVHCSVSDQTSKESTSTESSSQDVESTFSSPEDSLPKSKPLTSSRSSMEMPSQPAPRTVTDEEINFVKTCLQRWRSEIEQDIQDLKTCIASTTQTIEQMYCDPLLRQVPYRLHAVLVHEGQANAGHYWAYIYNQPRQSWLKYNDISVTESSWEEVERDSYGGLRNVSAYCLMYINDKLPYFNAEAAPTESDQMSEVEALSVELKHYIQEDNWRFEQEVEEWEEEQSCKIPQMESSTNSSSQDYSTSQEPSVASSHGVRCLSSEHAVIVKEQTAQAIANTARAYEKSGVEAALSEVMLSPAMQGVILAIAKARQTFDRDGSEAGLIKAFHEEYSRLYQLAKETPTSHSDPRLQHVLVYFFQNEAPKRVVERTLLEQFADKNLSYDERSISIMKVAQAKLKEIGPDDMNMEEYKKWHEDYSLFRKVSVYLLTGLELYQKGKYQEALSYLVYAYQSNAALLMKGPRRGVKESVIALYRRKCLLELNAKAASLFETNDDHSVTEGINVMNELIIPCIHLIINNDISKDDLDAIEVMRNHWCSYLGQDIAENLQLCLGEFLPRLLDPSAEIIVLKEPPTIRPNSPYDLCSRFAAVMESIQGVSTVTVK", "in_short": "as §1"}}, "note": "Values without a mark were called inactive.", "data": [{"molecule": "CC1CN(c2ccc(NC(=O)CCl)cc2)CC(C)O1", "note": "(stereo not given)", "values": [{"measurement": "log2 ratio of Biotin-Ahx-Ub-VS probe labelling", "setting": "USP19", "result": -0.126}, {"measurement": "log2 ratio of Biotin-Ahx-Ub-VS probe labelling", "setting": "USP22", "result": -0.32}, {"measurement": "log2 ratio of Biotin-Ahx-Ub-VS probe labelling", "setting": "USP24", "result": -0.205}, {"measurement": "log2 ratio of Biotin-Ahx-Ub-VS probe labelling", "setting": "USP25", "result": "-1.58 (active)"}, {"measurement": "log2 ratio of Biotin-Ahx-Ub-VS probe labelling", "setting": "USP28", "result": "-1.57 (active)"}]}]}
